# Laboratory results reported in PubChem BioAssay (EPA / NIEHS).
# Records with an inconclusive call do not appear. More than one record can exist for a structure, and the calls need not agree. Active and inactive are the calls of the source. How the source made its calls: active means hit-call score of the fitted dose curve at least 0.9, where 1 is the maximum; inconclusive means response in the unintended direction; inactive means score below 0.9.
# Tests used:
# [1] = biological target: human Dopamine Receptor D4.4 (DRD4.4), DRD4 (gene 1815) (UniProt P21917); assay: NVS_GPCR_hDRD4.4: NovaScreen (NVS) G Protein-Coupled Receptor Assay for human Dopamine Receptor D4.4 (DRD4.4) (AID 2283264)
# Sequence of human Dopamine Receptor D4.4 (DRD4.4), DRD4 (gene 1815) (P21917 whole entry, looked up): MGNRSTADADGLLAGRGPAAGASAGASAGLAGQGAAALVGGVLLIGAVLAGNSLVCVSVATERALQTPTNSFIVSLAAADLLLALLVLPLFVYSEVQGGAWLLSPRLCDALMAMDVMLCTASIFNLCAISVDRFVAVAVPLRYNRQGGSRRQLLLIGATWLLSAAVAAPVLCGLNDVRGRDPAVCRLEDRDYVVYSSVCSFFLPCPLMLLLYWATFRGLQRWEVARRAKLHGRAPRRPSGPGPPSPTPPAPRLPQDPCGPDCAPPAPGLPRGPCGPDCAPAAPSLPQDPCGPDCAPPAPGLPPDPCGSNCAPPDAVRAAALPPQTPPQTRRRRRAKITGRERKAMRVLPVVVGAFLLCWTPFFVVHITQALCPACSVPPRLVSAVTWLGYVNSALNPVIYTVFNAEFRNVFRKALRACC
# In short: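 Filter-binding assay with a tritiated or iodinated ligand, cell-free receptor prepared from CHO, 1 hour. Loss of bound radioactivity versus DMSO; single 25 uM duplicate screen, then concentration-response for actives.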
# [2] = biological target: human Dopamine Receptor D2 (DRD2), DRD2 (gene 1813) (UniProt P14416); assay: NVS_GPCR_hDRD2s: NovaScreen (NVS) G Protein-Coupled Receptor Assay for human Dopamine Receptor D2 (DRD2) (AID 2283266)
# Sequence of human Dopamine Receptor D2 (DRD2), DRD2 (gene 1813) (P14416 whole entry, looked up): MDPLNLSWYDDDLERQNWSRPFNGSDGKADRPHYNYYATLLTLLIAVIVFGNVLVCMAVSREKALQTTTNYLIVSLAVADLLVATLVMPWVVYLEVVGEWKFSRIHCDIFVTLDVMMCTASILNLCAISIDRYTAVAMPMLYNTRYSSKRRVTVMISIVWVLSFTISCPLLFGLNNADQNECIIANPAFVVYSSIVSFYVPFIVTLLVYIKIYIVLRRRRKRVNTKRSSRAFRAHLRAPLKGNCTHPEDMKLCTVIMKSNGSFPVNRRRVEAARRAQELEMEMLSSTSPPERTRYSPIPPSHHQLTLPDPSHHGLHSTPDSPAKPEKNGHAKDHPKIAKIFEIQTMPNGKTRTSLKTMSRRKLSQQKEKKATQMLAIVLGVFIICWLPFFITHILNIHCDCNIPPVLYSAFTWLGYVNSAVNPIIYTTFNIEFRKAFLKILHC
# In short: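 Test compound (25 uM, duplicate in the primary screen; concentration series at follow-up) competed with radioligand for human DRD2 in CHO-derived membrane protein. Filter-based scintillation counting was done 1.5 hours after dosing, with loss of signal analysed against DMSO.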
# [3] = biological target: Muscarinic acetylcholine receptor M2 (Homo sapiens) (UniProt P08172); assay: NVS_GPCR_hM2: NovaScreen (NVS) G Protein-Coupled Receptor Assay for human Muscarinic, M2 Receptor (AID 2283273)
# Sequence of Muscarinic acetylcholine receptor M2 (Homo sapiens) (P08172 whole entry, looked up): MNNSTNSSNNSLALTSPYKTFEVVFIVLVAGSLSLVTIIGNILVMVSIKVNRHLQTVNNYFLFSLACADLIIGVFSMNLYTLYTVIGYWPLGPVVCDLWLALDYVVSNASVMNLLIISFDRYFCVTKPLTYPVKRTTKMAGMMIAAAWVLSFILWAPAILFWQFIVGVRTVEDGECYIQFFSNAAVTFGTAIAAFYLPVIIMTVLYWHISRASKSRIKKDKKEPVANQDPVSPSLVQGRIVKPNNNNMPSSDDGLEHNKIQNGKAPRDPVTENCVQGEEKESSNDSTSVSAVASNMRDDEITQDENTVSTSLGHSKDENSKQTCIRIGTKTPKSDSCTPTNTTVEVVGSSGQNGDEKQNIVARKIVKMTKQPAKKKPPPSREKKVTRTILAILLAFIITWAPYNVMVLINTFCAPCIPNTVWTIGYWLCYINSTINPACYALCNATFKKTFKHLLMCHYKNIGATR
# Experimental: (§1) NVS_GPCR_hM2 is a biochemical, single-readout assay that uses extracted gene-proteins from CHO in a cell-free assay. Measurements were taken 1 hour after chemical dosing in a 96-well plate.NVS_GPCR_hM2 is one of one assay component(s) measured or calculated from the NVS_GPCR_hM2 assay. It is designed to make measurements of radioligand binding, a form of binding reporter, as detected with scintillation counting signals by Filter-based radiodetection technology.Data from the assay component NVS_GPCR_hM2 was analyzed into 1 assay endpoint. This assay endpoint, NVS_GPCR_hM2, was analyzed in the positive analysis fitting direction relative to DMSO as the negative control and baseline of activity. Using a type of binding reporter, loss-of-signal activity can be used to understand changes in the binding as they relate to the gene CHRM2. Furthermore, this assay endpoint can be referred to as a primary readout, because the performed assay has only produced 1 assay endpoint. To generalize the intended target to other relatable targets, this assay endpoint is annotated to the gpcr intended target family, where the subfamily is rhodopsin-like receptor.
# (§2) Binding assays used specific radioligands (tritiated, iodinated) with non-radioactive competitive displacement ligands in agonist or antagonist protocols (as indicated) and various reference compounds and inhibitors to titrate specific binding to receptors and transporters. Most enzyme assays (CYPs, kinases, phosphatases, proteases, HDACs) used recombinant protein and specific substrates (fluorescence mostly, some colorimetric and radioactive) and inhibitors, followed by a biochemical separation of substrate and product. All assays for the biochemical HTS were initially run in duplicate at a single concentration (10 uM for CYP450 assays and 25 uM for all others). […] Each assay was run with positive and negative controls, and concurrent controls on every plate. The follow-up (secondary) screen tested active chemical-pairs in concentration series, as well as a few additional assays not tested in the primary screen, some selected negative inactives, and several cases re-run in the concentration series for confirmatory purposes.
# [4] = biological target: human Muscarinic, M4 Receptor, CHRM4 (gene 1132) (UniProt P08173); assay: NVS_GPCR_hM4: NovaScreen (NVS) G Protein-Coupled Receptor Assay for human Muscarinic, M4 Receptor (AID 2283274)
# Sequence of human Muscarinic, M4 Receptor, CHRM4 (gene 1132) (P08173 whole entry, looked up): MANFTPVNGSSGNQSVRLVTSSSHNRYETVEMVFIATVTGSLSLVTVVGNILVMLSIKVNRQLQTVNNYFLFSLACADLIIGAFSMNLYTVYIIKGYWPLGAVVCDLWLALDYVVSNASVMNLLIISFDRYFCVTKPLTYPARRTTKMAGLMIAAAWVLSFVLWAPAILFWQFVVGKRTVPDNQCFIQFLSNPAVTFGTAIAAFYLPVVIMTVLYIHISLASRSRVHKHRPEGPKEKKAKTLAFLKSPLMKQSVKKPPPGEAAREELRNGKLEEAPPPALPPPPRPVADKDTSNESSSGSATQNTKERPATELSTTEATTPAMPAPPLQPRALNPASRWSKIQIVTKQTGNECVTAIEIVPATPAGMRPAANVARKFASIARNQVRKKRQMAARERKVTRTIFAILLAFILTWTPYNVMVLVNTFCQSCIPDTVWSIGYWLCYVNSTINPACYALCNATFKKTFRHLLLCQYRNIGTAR
# In short: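 Filter-based scintillation counting of radioligand bound to CHO-expressed human M4 preparations after 1 h; loss of signal fitted versus DMSO. Initial duplicate testing at 25 uM, concentration-response follow-up for actives.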
# [5] = biological target: Muscarinic acetylcholine receptor M5 (Homo sapiens) (UniProt P08912); assay: NVS_GPCR_hM5: NovaScreen (NVS) G Protein-Coupled Receptor Assay for human Muscarinic, M5 Receptor (AID 2283275)
# Sequence of Muscarinic acetylcholine receptor M5 (Homo sapiens) (P08912 whole entry, looked up): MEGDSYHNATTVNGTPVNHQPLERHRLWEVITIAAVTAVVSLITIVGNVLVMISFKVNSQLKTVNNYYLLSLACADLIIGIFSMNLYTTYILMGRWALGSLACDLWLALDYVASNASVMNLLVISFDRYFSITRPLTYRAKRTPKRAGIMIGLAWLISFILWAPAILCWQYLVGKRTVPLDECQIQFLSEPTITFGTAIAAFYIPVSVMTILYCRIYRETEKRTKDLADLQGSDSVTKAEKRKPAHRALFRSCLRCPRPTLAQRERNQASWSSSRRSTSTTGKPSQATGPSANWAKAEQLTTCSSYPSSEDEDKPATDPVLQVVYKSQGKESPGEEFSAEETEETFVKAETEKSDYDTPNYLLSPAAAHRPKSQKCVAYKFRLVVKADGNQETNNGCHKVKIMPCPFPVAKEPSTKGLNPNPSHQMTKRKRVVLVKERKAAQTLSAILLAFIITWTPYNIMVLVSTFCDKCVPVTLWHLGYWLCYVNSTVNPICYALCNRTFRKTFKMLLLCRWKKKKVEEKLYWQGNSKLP
# In short: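 Chemicals passing a primary duplicate screen at 25 uM were run as singleton concentration series, maximum 50 uM. Displacement of a specific radioligand from CHO-extracted receptor was read by filter scintillation after 1 h, relative to DMSO.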
# [6] = biological target: Neuropeptide Y receptor type 2 (Homo sapiens) (UniProt P49146); assay: NVS_GPCR_hNPY2: NovaScreen (NVS) G Protein-Coupled Receptor Assay for human Neuropeptide Receptor Y2 (NPY2) (AID 2283277)
# Sequence of Neuropeptide Y receptor type 2 (Homo sapiens) (P49146 whole entry, looked up): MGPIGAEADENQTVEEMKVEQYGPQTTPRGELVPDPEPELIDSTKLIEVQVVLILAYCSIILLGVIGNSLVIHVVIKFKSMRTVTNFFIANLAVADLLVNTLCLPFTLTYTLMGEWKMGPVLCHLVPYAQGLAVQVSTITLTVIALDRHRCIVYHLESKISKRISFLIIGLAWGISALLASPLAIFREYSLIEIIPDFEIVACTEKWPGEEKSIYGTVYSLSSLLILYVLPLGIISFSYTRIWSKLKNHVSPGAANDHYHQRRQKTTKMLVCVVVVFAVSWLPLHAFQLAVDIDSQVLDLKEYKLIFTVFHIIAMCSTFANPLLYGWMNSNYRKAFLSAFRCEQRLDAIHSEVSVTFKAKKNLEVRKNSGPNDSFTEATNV
# Experimental: as §1, with “NVS_GPCR_hNPY2” for “NVS_GPCR_hM2”, “SK-N-MC” for “CHO”, “plate.NVS_GPCR_hNPY2” for “plate.NVS_GPCR_hM2”, “NVS_GPCR_hNPY2,” for “NVS_GPCR_hM2,”, “Using a type of binding reporter, loss-of-signal activity can be used to understand changes in the binding as they relate to the gene CHRM2.” left out, “To generalize the intended target to other relatable targets, this assay endpoint is annotated to the gpcr intended target family, where the subfamily is rhodopsin-like receptor.” left out
# Binding assays used specific radioligands (tritiated, iodinated) with non-radioactive competitive displacement ligands in agonist or antagonist protocols (as indicated) and various reference compounds and inhibitors to titrate specific binding to receptors and transporters. Most enzyme assays (CYPs, kinases, phosphatases, proteases, HDACs) used recombinant protein and specific substrates (fluorescence mostly, some colorimetric and radioactive) and inhibitors, followed by a biochemical separation of substrate and product. […]
# [7] = biological target: human Neurokinin, NK2 Receptor, TACR2 (gene 6865) (UniProt P21452); assay: NVS_GPCR_hNK2: NovaScreen (NVS) G Protein-Coupled Receptor Assay for human Neurokinin, NK2 Receptor (AID 2283278);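 further: actives reduce bound radioligand signal relative to DMSO baseline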
# Sequence of human Neurokinin, NK2 Receptor, TACR2 (gene 6865) (P21452 whole entry, looked up): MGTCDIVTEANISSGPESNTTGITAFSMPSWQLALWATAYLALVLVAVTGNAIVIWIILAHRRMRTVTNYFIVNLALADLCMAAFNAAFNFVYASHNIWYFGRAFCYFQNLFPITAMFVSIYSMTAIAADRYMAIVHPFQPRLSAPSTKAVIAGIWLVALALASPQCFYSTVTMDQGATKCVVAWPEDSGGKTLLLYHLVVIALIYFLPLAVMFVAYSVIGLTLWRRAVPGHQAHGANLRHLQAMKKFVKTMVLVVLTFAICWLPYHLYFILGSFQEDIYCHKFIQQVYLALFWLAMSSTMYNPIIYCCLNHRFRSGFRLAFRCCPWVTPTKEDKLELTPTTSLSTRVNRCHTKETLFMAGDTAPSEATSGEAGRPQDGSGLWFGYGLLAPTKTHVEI
# Experimental: as §1, with “NVS_GPCR_hNK2” for “NVS_GPCR_hM2”, “4 hours” for “1 hour”, “plate.NVS_GPCR_hNK2” for “plate.NVS_GPCR_hM2”, “NVS_GPCR_hNK2,” for “NVS_GPCR_hM2,”, “TACR2.” for “CHRM2.”
# as §2
# [8] = biological target: D(1A) dopamine receptor (Homo sapiens) (UniProt P21728); assay: NVS_GPCR_hDRD1: NovaScreen (NVS) G Protein-Coupled Receptor Assay for human Dopamine Receptor D1 (DRD1) (AID 2283269)
# Sequence of D(1A) dopamine receptor (Homo sapiens) (P21728 whole entry, looked up): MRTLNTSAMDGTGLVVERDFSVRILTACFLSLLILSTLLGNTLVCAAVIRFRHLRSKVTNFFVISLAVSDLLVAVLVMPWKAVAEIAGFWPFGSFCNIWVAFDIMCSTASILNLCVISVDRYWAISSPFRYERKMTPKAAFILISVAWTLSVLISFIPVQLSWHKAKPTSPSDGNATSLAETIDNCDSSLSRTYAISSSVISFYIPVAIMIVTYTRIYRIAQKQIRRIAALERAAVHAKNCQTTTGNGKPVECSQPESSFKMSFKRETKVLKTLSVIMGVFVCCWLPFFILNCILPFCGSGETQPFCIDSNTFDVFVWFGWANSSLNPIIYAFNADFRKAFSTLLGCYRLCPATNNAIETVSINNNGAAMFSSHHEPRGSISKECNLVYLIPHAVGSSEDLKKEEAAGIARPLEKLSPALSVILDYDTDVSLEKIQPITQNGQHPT
# In short: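 HEK293-derived receptor preparation; radioligand competitive displacement; 1 h; filtration + scintillation counting. DMSO = negative control/baseline. Primary: 25 uM, duplicate; secondary: concentration–response for actives.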
# [9] = biological target: human Leukotriene B4 Receptor 1 (LTB4-BLT1), LTB4R (gene 1241) (UniProt Q15722); assay: NVS_GPCR_hLTB4_BLT1: NovaScreen (NVS) G Protein-Coupled Receptor Assay for human Leukotriene B4 Receptor 1 (LTB4-BLT1) (AID 2283271)
# Sequence of human Leukotriene B4 Receptor 1 (LTB4-BLT1), LTB4R (gene 1241) (Q15722 whole entry, looked up): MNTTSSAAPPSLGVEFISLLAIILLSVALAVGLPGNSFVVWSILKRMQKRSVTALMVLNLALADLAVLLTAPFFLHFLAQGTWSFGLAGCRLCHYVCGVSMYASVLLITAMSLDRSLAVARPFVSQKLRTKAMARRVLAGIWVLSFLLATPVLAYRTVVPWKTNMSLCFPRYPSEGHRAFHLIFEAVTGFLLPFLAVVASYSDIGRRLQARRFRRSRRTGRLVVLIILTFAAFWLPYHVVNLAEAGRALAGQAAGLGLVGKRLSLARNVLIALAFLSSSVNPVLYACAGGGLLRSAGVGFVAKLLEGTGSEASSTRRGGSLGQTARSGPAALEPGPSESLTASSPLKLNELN
# In short: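 Cell-free human neutrophil receptor preparation, 1 h exposure, radioligand binding read by filter scintillation counting. Single 25 uM duplicate screen, then concentration series topping at 50 uM; binding loss scored against DMSO baseline.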
# [10] = biological target: human Neuropeptide Receptor Y1 (NPY1), NPY1R (gene 4886) (UniProt P25929); assay: NVS_GPCR_hNPY1: NovaScreen (NVS) G Protein-Coupled Receptor Assay for human Neuropeptide Receptor Y1 (NPY1) (AID 2283276)
# Sequence of human Neuropeptide Receptor Y1 (NPY1), NPY1R (gene 4886) (P25929 whole entry, looked up): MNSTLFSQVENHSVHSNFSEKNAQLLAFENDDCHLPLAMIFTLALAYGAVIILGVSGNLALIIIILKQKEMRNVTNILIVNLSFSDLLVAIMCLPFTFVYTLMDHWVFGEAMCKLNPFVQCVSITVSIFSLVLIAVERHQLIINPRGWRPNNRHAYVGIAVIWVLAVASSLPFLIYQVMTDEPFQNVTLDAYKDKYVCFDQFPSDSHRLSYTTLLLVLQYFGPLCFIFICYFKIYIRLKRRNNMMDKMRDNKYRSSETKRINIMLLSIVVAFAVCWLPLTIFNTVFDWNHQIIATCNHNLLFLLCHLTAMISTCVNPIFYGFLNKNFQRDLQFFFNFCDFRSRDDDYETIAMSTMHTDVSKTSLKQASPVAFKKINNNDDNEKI
# In short: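 Displacement of specific radioligand from NPY1 receptor of SK-N-MC origin, read by filtration and scintillation after 1 h. Compounds first tested at 25 uM in duplicate, then actives in concentration series; signal loss relative to DMSO.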
structure (smiles),measurement,setting,value
CC/C(=C(\c1ccccc1)c1ccc(OCCN(C)C)cc1)c1ccccc1,outcome,[1],inactive
same,outcome,[2],inactive
same,AC50,[3],19.3 µM (active)
same,AC50,[4],10.1 µM (active)
same,AC50,[5],7.13 µM (active)
same,AC50,[6],11.9 µM (active)
same,AC50,[7],6.84 µM (active)
same,outcome,[7],inactive
O=S1(=O)CC(Cl)(Cl)C(Cl)(Cl)C1,AC50,[8],20.1 µM (active)
same,outcome,[7],inactive
C=C1CC[C@H]2O[C@]2(C)CC[C@@H]2[C@@H]1CC2(C)C,outcome,[8],inactive
CCC(=O)OC/C=C(\C)CCC=C(C)C,outcome,[8],inactive
CCCCOCCOCCO,outcome,[7],inactive
CC(=O)OCC=C(C)CCC=C(C)CCC=C(C)C,outcome,[8],inactive
N#CCCCC(C#N)CCC#N (centres undefined),outcome,[8],inactive
O=C1OC2(c3ccc(O)cc3Oc3cc(O)ccc32)c2ccccc21,outcome,[7],inactive
CCOC(=O)C=Cc1ccccc1,AC50,[3],38.6 µM (active)
c1ccc2c(c1)-c1ccc3ccc4cccc5cc-2c1c3c45,outcome,[8],inactive
CC(=O)c1cccnc1,outcome,[3],inactive
O=C(c1ccc(OCCN2CCCCC2)cc1)c1c(-c2ccc(O)cc2)sc2cc(O)ccc12,AC50,[2],1.07 µM (active)
same,AC50,[8],0.948 µM (active)
same,outcome,[9],inactive
same,AC50,[3],2.92 µM (active)
same,AC50,[4],4.93 µM (active)
same,AC50,[5],3.7 µM (active)
same,AC50,[10],7.83 µM (active)
same,AC50,[7],3.58 µM (active)
Cc1cc(N)n(-c2ccccc2)n1,AC50,[3],13.9 µM (active)
CC(C)(O)CCc1ccccc1,outcome,[8],inactive
